Screening data deposited in PubChem BioAssay by National Center for Advancing Translational Sciences (NCATS).
D3 antag: D3 dopamine receptor (human) antagonism; P35462; D3R cells, DiscoveRx beta-arrestin luminescence, antagonist mode; stronger effect = lower value; max response, negative = inhibition, %; 2.5% of 360,000 active; AID 652054; in the data active means max response below about -50%; inconclusive means no clear call, values can overlap the other calls; further: on the % scale 0 is the no-effect control and ±100 the full control effect
Target sequence (P35462 whole entry, looked up): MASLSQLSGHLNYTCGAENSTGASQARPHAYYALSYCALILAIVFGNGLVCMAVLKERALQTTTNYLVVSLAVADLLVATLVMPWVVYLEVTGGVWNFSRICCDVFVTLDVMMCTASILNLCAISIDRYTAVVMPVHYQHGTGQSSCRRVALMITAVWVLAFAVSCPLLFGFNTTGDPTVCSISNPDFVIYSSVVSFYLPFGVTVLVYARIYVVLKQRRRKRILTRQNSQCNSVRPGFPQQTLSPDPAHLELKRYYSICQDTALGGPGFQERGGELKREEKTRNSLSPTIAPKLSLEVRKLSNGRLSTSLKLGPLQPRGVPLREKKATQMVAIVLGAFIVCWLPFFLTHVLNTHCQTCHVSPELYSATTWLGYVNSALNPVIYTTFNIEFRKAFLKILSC
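Cells expressing the human receptor were seeded at 1500 cells/well, incubated overnight at 37 degrees C in 5% CO2, then exposed to library compounds with dopamine controls for 90 minutes at 37 degrees C before luminescent detection.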
SW480 rereplic: induces DNA re-replication in SW480 colon adenocarcinoma cells; AID 624297; 1.8% of 340,000 active; SW480 DNA re-replication, Hoechst DNA content imaging, 48 h; Potency, µM (top dose mostly 46.1 µM), inactives show top-dose re-replication activation, usual class: activators; further: potency means the concentration at half of the fitted maximal effect; % of control where 0% means no effect; nearly all actives have a fitted effect of over 55% in size
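Hoechst fluorescence of nuclei (405 nm excitation, 500-530 nm emission) measured by plate-scanning imager after 48 hr compound exposure at 37 C; re-replication scored as increased number of nuclei with elevated intensity.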
MCF10A rereplic: inducers of DNA re-replication in MCF 10A breast cells; 2.9% of 350,000 active; Potency, µM (highest dose often 46.1 µM), without a hit: top-dose activity, positive = re-replication, usual class: activators; MCF 10A DNA re-replication, Hoechst nuclear intensity, 48 h; AID 624296; further: potency means the concentration at half of the fitted maximal effect; % of control where 0% means no effect; nearly all actives have a fitted effect of over 50% in size
KB-3-1 tox: KB-3-1 parental cell cytotoxicity | KB-3-1 viability, CellTiter-Glo ATP luminescence, 72 h | Potency, µM (highest dose often 46.1 µM), hits mostly cytotoxic | 1.4% of 400,000 active | AID 1347075; further: potency means the concentration at half of the fitted maximal effect; on the % scale 0 is the no-effect control and ±100 the full control effect; nearly all actives have a fitted effect of over 60% in size
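Parental KB-3-1 adenocarcinoma cells in phenol-red-free DMEM with 10% FBS were pin-treated with compounds at several concentrations, incubated 72 h at 37 °C, and viability read by CellTiter-Glo luminescence; concentration-effect curves were fitted after normalization.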
KB-V1 MDR tox: KB-V1 MDR subline cytotoxicity | KB-V1 MDR cells viability, CellTiter-Glo, 72 h | Potency, µM (top dose mostly 46.1 µM), actives largely listed as cytotoxic | 3.4% of 400,000 active | AID 1347076; further: potency means the concentration at half of the fitted maximal effect; on the % scale 0 is the no-effect control and ±100 the full control effect; nearly all actives have a fitted effect of over 60% in size
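KB-V1, DMEM (no phenol red) + 10% FBS; cpd pin-transferred, titration series; 72 h, 37 degrees C; CellTiter-Glo, luminescence. Data normalized, curve-fit.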
D3 ag: D3 dopamine receptor (human) agonism | AID 652048 | 0.58% of 410,000 active | D3R DiscoveRx beta-arrestin cells, luminescence, 90 min | P35462 | max activation, %; in the data active means max activation above about 30%; further: 0% is about no effect
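Cells at 1500/well, incubated overnight, then treated with pinned compounds (dopamine as control) for 90 min at 37 degrees C. DiscoveRx reagent added for 30 - 60 minutes at room temperature; luminescence read.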
Starred values were filed as active, the others as inactive; i = inactive; ? = inconclusive; / = not tested or not shown; ! = a repeat was not active; [ ] = another dose, or the depositor's remark. Hits are enriched below; roughly 8.9% of the tested compounds scored in any of these assays. Unless noted, the call rests on the fitted dose curve; in most records, active means well fitted curve in the direction sought with a large enough effect; inconclusive means small, poorly fitted or top-dose-only effect, or another doubt; inactive means no such curve, though single readings can be large; an effect the other way counts as inactive or inconclusive.

SMILES | D3 antag | SW480 rereplic | MCF10A rereplic | KB-3-1 tox | KB-V1 MDR tox | D3 ag
CN(CC1(C)CCCO1)S(=O)(=O)c1ccc(Cl)c(S(N)(=O)=O)c1 (configuration not stated) | / | / | / | / | / | -6
COc1ccc(-n2nc3c(N4CCCC(C(=O)NCc5ccccc5C)C4)nnc(C)c3c2C)cc1 (configuration not stated) | / | / | / | / | / | 8
Cc1cccc(NC(=O)CSc2nc3ccccc3c3nc(CCc4c(C)n[nH]c4C)nn23)c1 | 23 | ? | 7.3µM* | ? | 23µM*! | 0
Cc1c(C(=O)N(Cc2cccs2)C2CCS(=O)(=O)C2)oc2ccccc12 (configuration not stated) | -2 | 3% | 11% | i | 6.5µM* | 21
Clc1ccc(OCc2cn3cccnc3n2)c2ncccc12 | -19 | -8% | -2% | i | i | -9
Cc1cc(S(=O)(=O)Nc2c(C)nn(C)c2C)c(Cl)cc1Cl | 7 | ? | -11% | ? | 18µM* | 6
Cc1ccc(SCCNC(=S)Nc2ccc(C)c(C)c2)cc1 | ? | ? | 15µM* | ? | ? | -4
Clc1ccc(CN2CCN(c3ncccn3)CC2)cc1 | 14 | -12% | 18% | i | i | 36*
Cc1nn(CC(=O)N2CCC(C)CC2)c(=O)c2cc3occc3n12 | / | / | / | i | i | -6
CC(C)c1ccc(NC(=O)CCCc2nc(-c3ccc(Cl)cc3)no2)cc1 | / | / | / | i | i | 3
O=C1N/C(=C/c2ccc(N3CCOCC3)o2)C(=O)N1c1ccccc1 | -17 | 8.2µM* | 3.7µM* | i | i | -14
CCc1n[nH]c(=S)n1/N=C/c1c(C)nn(-c2ccccc2)c1Cl | 16 | 3% | -1% | ? | 1.3µM* | 3
Cc1cc(C)c(C)c(S(=O)(=O)N2CCN(CC(=O)c3c(N)n(Cc4ccccc4)c(=O)n(C)c3=O)CC2)c1C | 3 | ? | 13µM* | ? | 15µM* | 20
COc1ccc(N2C(=O)C3ON(C4SC(=S)N(C)C4(C)C)C(c4ccc(Cl)cc4)C3C2=O)cc1 (configuration not stated) | 3 | ? | -2% | i | i | 1
O=C1c2sc3nc4ccccc4n3c2C(=O)N1c1ccccc1Cl | -87* | -2%[9.22 µM] | ? | i | ? | -3
O=C(NC(c1ccccc1)c1cnccn1)C1CCN(Cc2ccc(Cl)c(Cl)c2)CC1 (configuration not stated) | ? | / | / | ? | i | -20
CC(=O)N/C(=C\c1ccccc1)C(=O)OCC(=O)Nc1ccc(C)c(S(=O)(=O)N(C)C)c1 | 1 | 5.8µM* | 7% | i | ? | 12
Cc1cccc(C)c1NC(=O)c1ccc2sc([C@@H]3O[C@H](CO)[C@H](O)[C@H](O)[C@H]3O)nc2c1 | -52* | / | / | i | i | -8
COCCCn1c(=NC(=O)c2ccccc2)c(C#N)cc2c(=O)n3cccc(C)c3nc21 | -9 | 12% | 6.5µM* | i | i | 4
COc1ccc(C(=O)/C=C/c2cn(CC(O)CN3CCN(C)CC3)c3ccccc23)cc1OC (configuration not stated) | 5 | 23µM* | 10µM* | i | i | -4
Cc1cc(C)c(S(=O)(=O)NCC(c2ccc(N(C)C)cc2)N2CCOCC2)c(C)c1 (configuration not stated) | / | / | / | i | i | -8
CN(C)CCN(C(=O)c1ccccc1Cl)c1nc2c(Cl)cccc2s1 | ? | ? | ? | i | 23µM* | -20
CC(=O)N(O)CCCCCNC(=O)CCC(=O)N(O)CCCCCNC(=O)CCC(=O)N(O)CCCCCN | 13 | 2.5µM*! | ? | 21µM*! | ? | 4
Cc1cccc(-c2noc(CN(C(=O)/C=C/c3ccccc3Cl)C(C)C)n2)c1 | 0 | 1% | ? | i | ? | -13
COCCNC(=O)c1cnn2c(C(F)(F)F)cc(-c3ccc4c(c3)OCO4)nc12 | 33 | -1% | ? | i | 2.1µM* | -10
SMILES | D3 antag | SW480 rereplic | MCF10A rereplic | KB-3-1 tox | KB-V1 MDR tox | D3 ag
COc1cc(C)c(C2NC(=O)c3ccccc3N2)cc1C (configuration not stated) | 27 | 7.3µM* | 7.3µM* | 2.6µM* | ? | -2
NC(=O)CC(NC(=O)Cc1ccc(Cl)cc1)c1ccc(NC2CCN(Cc3ccccc3)CC2)c([N+](=O)[O-])c1 (configuration not stated) | 0 | 1% | 2% | i | i | -1
O=C(CN1CCN(c2ccccc2F)CC1)c1c[nH]c2ccccc12 | ? | -2% | -3% | i | i | -3
CC(=O)Nc1c(O)nc(SCc2ccccc2C#N)[nH]c1=O | -51* | -3% | -11% | i | i | 8
CCN(CC)CCCNc1oc(-c2ccccc2[N+](=O)[O-])nc1C#N | -56* | 15% | -2% | ? | i | 6
CCO[C@@H]1OC(C(=O)N2CCN(Cc3ccc4c(c3)OCO4)CC2)=C[C@H](c2ccc(Br)cc2)[C@H]1CCCO | -98* | -7% | ? | i | i | -37
O=C(Nc1ccccc1F)c1ccc([N+](=O)[O-])s1 | -5 | 15µM* | ? | ? | ? | 3
Cc1ccc(S(=O)(=O)n2cnc3ccccc32)cc1 | 4 | -4% | 9% | i | ? | 2
O=C(c1cccc(S(=O)(=O)N2CCOCC2)c1)N(Cc1ccc(F)cc1)Cc1ccco1 | 9 | -9% | 2.1µM* | i | i | -4
CN(C)CCCNc1oc(-c2ccccc2Cl)nc1S(=O)(=O)c1ccc(F)cc1 | -61* | ? | -2% | i | i | -23
COc1ccc(-c2cc(C(=O)NCCc3ccc(OC)c(OC)c3)c3c(-c4ccc(F)cc4)[nH]nc3n2)cc1 | / | / | / | i | i | -8
O=C(NCCO)C(=O)NCC(c1ccc2c(c1)OCO2)N1CCOCC1 (configuration not stated) | / | / | / | / | / | -7
CN(C)c1ccc(/C=C2\C=Cc3ccccc32)cc1F | / | / | / | i | i | /
Cc1ccc(C(=O)N[C@H](C(=O)NC2CCCCC2)C(C)C)cc1 | 1 | 2% | -3% | i | 10µM* | -1
Cc1ccc(Oc2cc([N+](=O)[O-])cc3c2C(=O)Nc2ccccc2O3)cc1 | -12 | 0% | 21% | ? | i | 49*
CCc1ccc(C(=O)Cn2cnc3cc([N+](=O)[O-])ccc3c2=O)cc1 | -1 | 4% | 2% | i | i | 2
COc1ccc(CNC(=O)C(c2ccc(C)o2)N(Cc2cccs2)C(=O)Cc2cccs2)cc1 (configuration not stated) | -57* | 21% | ? | ? | 15µM* | 3
COc1cccc(C=C2SC(=S)NC2=O)c1 | -10 | 1% | 16µM* | ? | ? | -1
Cc1ccc(S(=O)(=O)N2CCN(c3ccnc4cc(Cl)ccc34)CC2)cc1 | 20 | -19% | 13% | ? | i | 4
